Results from PubChem BioAssay AID504408 (Broad Institute, 2011).
Hit rate of the full screen: of about 300,000 compounds, about 5,200 (1.7%) were called active.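 Rule for the calls: active = mean replicate activation of at least 50% with a set share of replicates each reaching 50%; inconclusive = only one of those two conditions met; inactive = mean below 50% and too few replicates reaching it.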 The sample as a whole holds a higher share of actives than the screen did.

Assay: HSF-1 response element luciferase induction – NIH3T3-HGL cells, MG132 stress, luminescence, single point, primary screen (AID 504408);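 note: 0% = median of the neutral control wells and 100% = twice that signal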
Conditions: NIH3T3-HGL HSF-1 luciferase reporter, MG132, 8 h; at 9 µM; active compounds read high; 100% = twice DMSO control signal

activation, active:
CSc1ccc(/C=N/NC(=O)c2cccc(Cl)c2)cc1 80.3%
Cc1c(C(N)=O)sc2ncn(CCOc3ccccc3)c(=O)c12 58.5%
O=C1c2ccccc2NC(c2ccc(-c3cccc(Cl)c3)o2)N1O (stereo not given) 76.4%
Cn1c(CCN2CCCCCC2)nc2cc(NC(=O)Nc3ccccc3)ccc21 276%
N#Cc1ccc(-c2ccc(Cl)cc2)nc1Oc1ccc(F)cc1 82.1%

activation, inactive:
Cc1ccc(CSCC(=O)N(C)CC(=O)Nc2cccc(F)c2)cc1 4.88%
O=C(Nc1ccc(N2CCCCC2)cc1)c1cc(S(=O)(=O)N2CCOCC2)ccc1F 12.6%
Cc1cccc(NC(=O)c2cc([N+](=O)[O-])ccc2N2CCN(C)CC2)c1 13.9%
O=C(O)c1cccc(S(=O)(=O)Nc2ccc(O)cc2Sc2nc3ccccc3s2)c1 1.08%
O=C(Nc1ncccc1O)c1ccc(C(=O)c2ccccc2)cc1 -2.58%
CCOc1ccc(CCNC(=O)COC(=O)C2CCN(c3ccc(C(F)(F)F)cn3)CC2)cc1OCC 2.31%
C=CCOc1ccc(/C=C/C(=O)OCC(=O)NCC2CCCO2)cc1 (stereo not given) -21.7%
COc1ccc(Cl)cc1NC(=O)CNc1ccccc1F 2.49%
Cc1cc(NC(=O)CSc2nc3cc(Cl)ccc3c(=O)n2Cc2ccco2)no1 1.94%
COc1ccc(OC)c(CNC(=O)CCc2nc(-c3cccs3)no2)c1 -8.19%
COc1ccc(CNS(=O)(=O)c2cc3c4c(c2)CCN4C(=O)CC3)cc1 30.7%
O=C(Nc1ccncc1)c1ccc([N+](=O)[O-])cc1Cl 23.1%
CCCCCCCNC(=O)C1(CC2CC(c3cccc(Br)c3)=NO2)CCN(C(=O)c2cc(OCC)c(OCC)c(OCC)c2)CC1 (stereo not given) 4.29%
Cc1ccc(S(=O)(=O)N(C)C)cc1NC(=O)COC(=O)/C=C/c1cccs1 -10.8%
CCCCCC(=O)N1CCN(S(=O)(=O)c2ccc3c(c2)OCCCO3)CC1 -14%
COc1ccc(NC(=O)c2cc(-c3ccc(C)cc3)on2)cc1 -4.41%
CCOC(=O)c1c(C)[nH]c(C(=O)OCC(=O)N2CCCC2=O)c1C 16.4%
O=C(Nc1ccc(Cl)cn1)c1ccc2c(c1)OCCO2 9.46%
CCOc1cc(N2CCOCC2)c(OCC)cc1NC(=O)COc1cccc2cccnc12 -23%
CC1(C)O[C@@H]2CC3C4C[C@H](F)C5=CC(=O)C=CC5(C)C4C(O)CC3(C)[C@]2(C(=O)CO)O1 (stereo not given in full) -43.8%
COc1ccc(-c2nc3ccccc3c(=O)n2CCc2ccc(O)cc2)cc1 29.5%
CN(CC(=O)Nc1ccccc1Cl)C(=O)c1ccccc1SCC(=O)N1CCCC1 15.5%
Cc1cc(Oc2ccc(Cl)cc2)nc(SCC(=O)c2ccccc2)n1 2.82%
CCn1c2ccccc2c2cc(NC(=O)COC(=O)c3ccccc3Br)ccc21 15.8%
O=C1/C(=C\c2ccc(O)cc2)CCC1CNc1ccc(Cl)cc1 (stereo not given) -5.88%
